Experimental data: PubChem BioAssay
Several values for one entry are separate records, joined by “and”; a condition that tells them apart may be missing. Identical values can stand only once. Values without a mark were called inactive.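 The calls were made as follows: active = z-score of at least 1.8 in each of two replicates, scored against plate mean and spread of sample wells; inactive = the rest.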

Assay: viability rescue of complex I mutant cybrids, primary screen, cell-based, galactose medium, ATP luminescence (AID 1645843);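 also: positive z means more ATP and so rescue of galactose-driven cybrid death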
Conditions: complex I mutant cybrid cells, 72 h, hits give high values

| Structure (SMILES) | z-score |
| --- | --- |
| Cc1[nH]c(C)c(Cl)c(=O)c1Cl | 0.41 |
| C[C@H]1COc2c(C3(N)CC3)c(F)cc3c(=O)c(C(=O)O)cn1c23 | 0.735 |
| CC(C)(O)c1ccccc1CC[C@@H](SCC1(CC(=O)O)CC1)c1cccc(/C=C/c2ccc3ccc(Cl)cc3n2)c1 | 0.48 |
| CCN1CCN(c2cc3c(cc2F)c(=O)c(C(=O)O)cn3C2CC2)CC1 | -0.045 and 0.1 |
| CCN1CC(CCN2CCOCC2)C(c2ccccc2)(c2ccccc2)C1=O (centres undefined) | 0.71 |
| COC(=O)CCc1ccc(OCC(O)CNC(C)C)cc1 (centres undefined) | 0.52 and 0.07 |
| CC(=O)Nc1ccc(OCC(O)CNC(C)C)cc1 (centres undefined) | 0.68 |
| Cc1ccc(C(=O)c2ccc(CC(=O)O)n2C)cc1 | 1.02 |
| CN1CCN(c2c(F)cc3c(=O)c(C(=O)O)cn4c3c2SCC4)CC1 | -0.175 and 0.05 |
| CCCCCCCCCCCCCCCCOP(=O)([O-])OCC[N+](C)(C)C | -0.3 |
| CN(C)CCCSc1ccccc1NC(=O)/C=C/c1ccccc1 | -0.09 and 0.525 |
| CC(C)(C(=O)c1cccnc1)c1cccnc1 | 0.18 |
| CC1(C)S[C@@H]2[C@H](NC(=O)[C@H](N)c3ccccc3)C(=O)N2[C@H]1C(=O)O | 0.415 |
| CCN(CC)C(=O)N1CCN(C)CC1 | 0.74 |
| COc1ccc(C(=O)NCc2ccc(OCCN(C)C)cc2)cc1OC | 0.35 and 0.59 |
| CC(Oc1c(Cl)cccc1Cl)C1=NCCN1 (centres undefined) | 0.71 and 0.175 |
| CN1CCCCC1CCN1c2ccccc2Sc2ccc(S(C)=O)cc21 (centres undefined) | 0.175 and 0.14 |
| CN(CCCN1c2ccccc2CCc2ccccc21)CC(=O)c1ccc(Cl)cc1 | -1.82 and -0.185 |
| CCOC(=O)C1=C(C)NC(C)=C(C(=O)OCC)C1c1ccccc1/C=C/C(=O)OC(C)(C)C | -1.98 |
| NC(N)=Nc1nc(CSCC/C(N)=N/S(N)(=O)=O)cs1 | 0.125 and 0.38 |
| CC(=O)Nc1ccc(CC(=O)O)cc1 | 0.87 |
| CC(=O)OC/C=C(C)/C=C/C=C(C)/C=C/C1=C(C)CCCC1(C)C | -0.205 |
| CN(C)/N=N/c1nc[nH]c1C(N)=O | -1.27 |
| C[C@@](Cc1ccc(O)c(O)c1)(NN)C(=O)O | 1.23 and -0.53 |
| CC(C)NCC(O)c1ccc2ccccc2c1 (centres undefined) | 0.85 and 0.48 |
| CCOC(=O)OC(C)OC1=C(C(=O)Nc2ccccn2)N(C)S(=O)(=O)c2ccccc21 (centres undefined) | 0.855 and 0.87 |
| COc1cc(C(=O)NCc2ccc(OCCN(C)C)cc2)cc(OC)c1OC | 0.17 |
| Nc1nc2c(ncn2CCC(CO)CO)c(=O)[nH]1 | 0.83 and 0.595 |
| CC(C)(Oc1ccc(Cl)cc1)C(=O)O | 0.98 |
